Test results taken from PubChem BioAssay (NCATS).
Inconclusive results are not listed. Activity calls are given as the source filed them. Calls follow the shape of the dose curve; as a rule, active = well fitted curve in the direction sought with a large enough effect; inconclusive = small, poorly fitted or top-dose-only effect, or another doubt; inactive = no such curve, though single readings can be large; an effect the other way counts as inactive or inconclusive.

Columns and labels:
[1] = target: Arylsulfatase A (Homo sapiens) (UniProt P15289); assay: qHTS screen for enhancers of Arylsulfatase A (ASA1): LOPAC Validation Assay (AID 720538)
How it was run: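 MLD patient fibroblasts (SV40, ASA-I179S), 1536-well; adhere 6 hrs; cpd 48h, 37 degree C, 5% CO2; pNCS 0.5mM final in lysis buffer, 14h RT; stop 1N NaOH final; fluor. Ex525/Em598.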

[2] = qHTS for compounds that reverse cellular toxicity of Amyloid beta (A-beta) peptide in yeast: LOPAC Validation Assay (AID 720559)
How it was run: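 Medium dispensed, compounds pinned, A-beta yeast suspension added; plates held at 30 C for 48 hr; absorbance measured at 600 nm to gauge growth; values scaled between DMSO and FeCl3/clioquinol (equimolar) controls.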

[3] = qHTS for Activators of Parkin Expression: LOPAC Validation Assay (NLuc Reporter) (AID 720572)
How it was run: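 Compound effects on Parkin promoter activity were measured as NanoLuc luminescence after 24 h at 37 C. The neuronal reporter line also carried FLuc, which was read first. LOPAC compounds were tested at 7 concentrations, with normalization to DMSO (0%) and positive control (100%).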

[4] = qHTS for Activators of Parkin Expression: LOPAC Validation Assay (FLuc Reporter) (AID 720573)
How it was run: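 Cells seeded, 24 h; compounds pinned, 7-pt dose response; 24 h at 37 C/5% CO2; volume reduced; FLuc reagent 10 min RT; luminescence read. Normalization: DMSO = 0, positive control = 100%.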

Measured: Potency

Sequence of Arylsulfatase A (Homo sapiens) (P15289 whole entry, looked up): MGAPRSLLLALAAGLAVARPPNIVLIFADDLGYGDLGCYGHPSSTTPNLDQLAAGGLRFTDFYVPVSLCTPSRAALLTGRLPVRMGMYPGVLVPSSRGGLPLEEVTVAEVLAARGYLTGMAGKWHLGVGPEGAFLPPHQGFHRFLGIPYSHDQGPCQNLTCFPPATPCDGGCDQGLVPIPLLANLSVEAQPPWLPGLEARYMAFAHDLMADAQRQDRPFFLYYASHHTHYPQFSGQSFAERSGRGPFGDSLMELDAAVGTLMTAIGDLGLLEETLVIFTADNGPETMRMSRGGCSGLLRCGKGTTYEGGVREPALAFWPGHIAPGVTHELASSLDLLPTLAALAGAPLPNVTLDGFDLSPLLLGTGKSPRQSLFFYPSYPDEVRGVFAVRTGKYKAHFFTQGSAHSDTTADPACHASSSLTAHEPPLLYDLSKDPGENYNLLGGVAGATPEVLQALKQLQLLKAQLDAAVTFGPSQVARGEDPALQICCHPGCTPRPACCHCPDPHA

N[C@@H](Cc1ccc(O)c(I)c1)C(=O)O
inactive: all assays above

CCCOC(=O)c1c(-c2ccccc2)nc(CC)c(C(=O)SCC)c1CCC
inactive: all assays above

CC(N)=NCCCC[C@@H](N)C(=O)O
inactive: all assays above

CCCCCC[C@@H]([C@@H](C)O)n1cnc2c(N)ncnc21
inactive: all assays above

C[C@H](O)C(=O)C1=Nc2c(nc(N)[nH]c2=O)NC1
inactive: all assays above

COc1cc(CNC(=O)CCCCCCC(C)C)ccc1O
inactive: all assays above

CC(C)C[C@H](NC(=O)C1OC1C(=O)O)C(=O)NCCCCN=C(N)N (some centres not stated)
inactive: all assays above

Cc1cccc(C(=O)NCN2CCN(c3ccccc3C#N)CC2)c1
inactive: all assays above

N[C@@H](Cc1ccc(F)cc1)C(=O)O
inactive: all assays above

O=C(O)C1=CCCN(CCON=C(c2ccccc2)c2ccccc2)C1
inactive: all assays above

Cc1nc(N=Nc2ccc(S(=O)(=O)O)cc2S(=O)(=O)O)c(COP(=O)(O)O)c(C=O)c1O
inactive: all assays above

COc1cc(C(O)CO)ccc1O (configuration not stated)
inactive: all assays above

OC[C@H]1O[C@H](n2cnc3c(N[C@H]4CCC[C@@H]4O)ncnc32)[C@H](O)[C@@H]1O
inactive: all assays above
